Reference: PubChem BioAssay AID1509 (The Scripps Research Institute Molecular Screening Center, 2009)
Screen size: about 220,000 compounds; about 770 (0.35%) were called active. No stated cut-off is given here; in the data, active means activation above about 11%; inactive means the rest. Many of the other results were omitted from the sample, so actives are more common in it than they were.

target: Sphingosine 1-phosphate receptor 4 (Homo sapiens) (UniProt O95977); experiment: activators of human S1P4 receptor – cell-based, primary screen (AID 1509); conditions: S1P4-expressing cell line, agonist reporter assay; at 4.98 µM; stronger effect = higher value;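 further: 0% = DMSO vehicle and 100% = reference agonist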
Sequence (O95977 whole entry, looked up): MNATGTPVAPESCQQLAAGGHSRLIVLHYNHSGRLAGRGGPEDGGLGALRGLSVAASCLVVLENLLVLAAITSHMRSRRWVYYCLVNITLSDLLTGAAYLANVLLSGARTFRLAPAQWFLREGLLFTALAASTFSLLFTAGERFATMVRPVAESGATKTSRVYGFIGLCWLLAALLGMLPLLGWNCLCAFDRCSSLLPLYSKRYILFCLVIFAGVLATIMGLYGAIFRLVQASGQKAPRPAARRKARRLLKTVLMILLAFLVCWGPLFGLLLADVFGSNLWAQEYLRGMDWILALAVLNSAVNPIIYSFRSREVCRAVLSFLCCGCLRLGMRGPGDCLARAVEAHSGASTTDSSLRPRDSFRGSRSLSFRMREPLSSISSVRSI

activation, inactive:
CCOC(=O)NNC(=O)c1ccc(Cl)cc1 -0.78%
COc1ccc(C(=O)NN2C(=O)C3C(c4ccccc4)C=CC(c4ccccc4)C3C2=O)cc1 (stereo unspecified) -0.98%
CCCCCc1nnc(NC(=O)c2ccc(=O)n(C)n2)s1 0.34%
CC1CCCC(NC(=O)c2cccc(N3CCCC3=O)c2)C1C (stereo unspecified) -1.52%
CCc1ccc(Nc2nnc(SCC(=O)c3ccc4c(c3)NC(=O)CO4)s2)cc1 1.5%
O=C(CCn1c(SCC(=O)c2ccccc2)nc2ccccc2c1=O)NCc1ccc(F)cc1 0.31%
CC1(C)CC(=O)c2c(n(S(=O)(=O)c3ccccc3)c3ccc(NS(=O)(=O)c4ccccc4)cc23)C1 -0.65%
CC(Oc1ccc(-c2ccccc2)c(F)c1)c1ccn(S(=O)(=O)c2cccc3ccccc23)n1 (stereo unspecified) -2.56%
COc1ccc(-n2c(C)cc(C(=O)COC(=O)c3cc(OC)c(OC)cc3NC(=O)c3cccs3)c2C)cc1 -0.44%
Cc1cc(CNC(=O)c2cccc([N+](=O)[O-])c2)c2ccccc2n1 1.06%
COc1ccc(C(C(=O)NC(C)(C)C)N(C(=O)Cn2nnc3ccccc32)c2ccc(C(C)=O)cc2)cc1O (stereo unspecified) 0.1%
CCOc1ccc(N2C(=O)CC(N(CCc3ccc(OC)c(OC)c3)C(=S)Nc3ccccc3)C2=O)cc1 (stereo unspecified) 1.87%
Cc1ccsc1/C=N/n1c(=S)[nH]nc(C)c1=O 3.22%
O=C(Nc1ccc(N2CCOCC2)cc1)c1ccc2c(c1)OCO2 1.77%
N#Cc1ccccc1Sc1ccccc1C(=O)OCC(=O)NC1CCCCC1 2.4%
O=C(NCc1ccccc1)C1CCCN(c2nc3ccsc3c(=O)s2)C1 (stereo unspecified) 2.93%
O=C(CC1C(=O)NCCN1CC(c1ccccc1)c1ccccc1)NCCc1cn[nH]c1 (stereo unspecified) -1.81%
Cc1ccc2c(c1)nnc1nnc(SCC(=O)O)n12 0.65%
COc1ccccc1CNC(=O)c1cc(=O)c2ccccc2o1 0.7%
Cc1cc(NC(=O)CSc2nnc(Nc3ccccc3F)s2)no1 0.31%
CC(=O)NC(=S)Nc1ccc(NC(=O)c2cccnc2)cc1 -0.19%

activation, active:
C=CCn1c(SCn2nnc3ccccc3c2=O)nnc1-c1ccc(Cl)cc1 19%
Cc1cc(C)nc(N(C#N)CC(=O)Nc2ccccc2)n1 14.7%
CC(C)C(c1nnnn1C(C)(C)C)N1CCN(Cc2cccnc2)CC1 (stereo unspecified) 12.3%
O=C(COC(=O)c1cc([N+](=O)[O-])ccc1NCc1ccccc1)NC1CCCCC1 15.3%
COc1ccc(-n2c(C)cc(C(=O)CN3C(=O)NC4(CCc5ccccc54)C3=O)c2C)cc1 (stereo unspecified) 16.1%
